Screens: PubChem BioAssay, NMMLSC
Rows were chosen to be rich in hits. Some 0.4% of all compounds tested hit in one or more screens of this group.
Cdc42 wt GTP – human Cdc42 wildtype GTP binding change, either direction; GST-Cdc42 beads, Bodipy-GTP binding, flow cytometry; actives lie on both sides; percent activity (GTP binding), % at 10 µM; 190,000 tested, 0.2% active; AID 761;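 active means percent activity GTP binding at least 20 points away from the 100% baseline, either down as inhibitor or up as activator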;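 further: median bead fluorescence of bound Bodipy-FL-GTP at 100 nM; below 100% means less GTP binding so inhibitor and above means activator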
Target sequence (P60953 whole entry, looked up): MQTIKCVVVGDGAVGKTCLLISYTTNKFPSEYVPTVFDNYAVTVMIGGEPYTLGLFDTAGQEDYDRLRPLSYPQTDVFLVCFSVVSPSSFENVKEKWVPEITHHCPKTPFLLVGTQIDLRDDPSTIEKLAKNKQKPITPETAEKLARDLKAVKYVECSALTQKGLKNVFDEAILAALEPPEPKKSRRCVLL
Rab7 wt modul – dog Rab7 wildtype GTP binding, inhibitors and activators. GST-Rab7 beads, fluorescent GTP binding, flow cytometry; actives lie on both sides; untreated = 100%, excess cold GTP = 0%. AID 758. GTP binding activity (percent of control), % at 10 µM. 190,000 tested, 0.055% active;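 active means fluorescent GTP binding to Rab7 beads changed by at least 20 points from the 100% baseline, either direction, mostly lower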;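 further: median green fluorescence of bound Bodipy-FL-GTP per Rab7 bead population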
HRas wt GTP – changes GTP binding to wildtype human HRas | GTP binding activity, % at 10 µM | GST-Ras wt beads, Bodipy-FL-GTP binding, flow cytometry; actives lie on both sides | AID 759 | P01112 | 190,000 tested, 0.14% active;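 active means GTP binding activity at least 20% away from the 100% baseline, either lowered as inhibitor or raised as activator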
Target sequence (P01112 whole entry, looked up): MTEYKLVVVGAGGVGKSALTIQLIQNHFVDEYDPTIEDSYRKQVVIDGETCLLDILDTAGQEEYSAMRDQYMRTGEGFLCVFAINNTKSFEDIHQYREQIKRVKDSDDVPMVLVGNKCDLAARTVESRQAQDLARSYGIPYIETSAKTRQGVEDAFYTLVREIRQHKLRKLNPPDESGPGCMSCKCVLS
Rac1 wt modul – alters GTP binding to wildtype human Rac1; P63000; GST-Rac1 beads, fluorescent GTP binding, flow cytometry; actives lie on both sides; 0 = cold GTP competed, 100 = untreated; GTP binding activity (% of control), % at 10 µM; 190,000 tested, 0.27% active; AID 757;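 active means GTP binding activity at least 20 points away from the 100% control level, either lower or higher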
Rac1 act GTP bind – modulators of GTP binding to human Rac1 activated mutant. percent activity (GTP binding), % at 10 µM. P63000. 190,000 tested, 0.11% active. AID 764. GST-Rac1 activated beads, fluorescent GTP binding, flow cytometry; actives lie on both sides; 100% means binding = to untreated wells;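 active means GTP binding at least 20 percentage points away from the 100% baseline, in either direction, so actives lie on both sides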
Rab2 wt GTP – changes GTP binding to wildtype dog Rab2A, up or down. 190,000 tested, 0.19% active. GTP binding activity, % at 10 µM. P61105. GST-Rab2 wt beads, Bodipy-GTP binding, flow cytometry;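 active means GTP binding activity at least 20 points away from 100%, either lowered or raised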
Large screens that a line does not name were inactive; [ ] = remark or other dose.

CCC(C)(C)c1ccc2c(c1)C(=O)c1ccccc1C2=O	none
COc1ccccc1Nc1nc(-c2c(C)nc3ncccn23)cs1	Cdc42 wt GTP 66, HRas wt GTP 62, Rac1 wt modul 63, Rac1 act GTP bind 79, Rab2 wt GTP 62
O=C(Nc1cc(S(=O)(=O)Nc2ccccc2Cl)ccc1O)c1sc2cc(Cl)ccc2c1Cl	Rac1 act GTP bind 78.0
CCc1ccc(NS(=O)(=O)c2ccc3[nH]cc(C(=O)N4CCc5ccccc54)c(=O)c3c2)cc1	Cdc42 wt GTP 70.0
CCCCN(Cc1ccccc1)C(=O)C1CCCN(S(=O)(=O)c2cnc[nH]2)C1 (centres undefined)	none
CCOC(=O)Cc1csc(NC(=O)COc2cc(C)cc(C)c2)n1	none
CCOC(=O)Cn1c(=O)c2c(nc3n2CCN3Cc2ccccc2)n(C)c1=O	none
CCC(CC)C(=O)NCc1cccnc1	none
CCN(CC)c1ccc(NS(=O)(=O)c2ccc(OC)cc2)cc1	none
C=CCNC(=O)c1cc2c(=O)n3cc(C)ccc3nc2nc1NCC1CCCO1 (centres undefined)	Rab7 wt modul 65, HRas wt GTP 69, Rab2 wt GTP 78
CC(C)(C)C1CCc2onc(C(=O)NC3CCCC3)c2C1 (centres undefined)	none
CCOC(=O)c1cnc2c(C#N)cnn2c1N	Cdc42 wt GTP 77.0, HRas wt GTP 72.0, Rac1 wt modul 73.0, Rab2 wt GTP 73.0
COc1cc(NS(=O)(=O)c2ccc(N)cc2)nc(OC)n1	none
COc1ccc(/C=N/NC(=O)c2cccc([N+](=O)[O-])c2)cc1OC	none
Cn1cc(C(=O)N2CCc3ccccc3C2)c(=O)c2cc(S(=O)(=O)N3CCCCC3)ccc21	Rac1 wt modul 121[activator]
COc1cc(-c2cc(=O)c3ccccc3o2)ccc1O	none
Cc1ccccc1-n1c(SCc2c(C)noc2C)nnc1-c1cccnc1	Rac1 wt modul 132[activator]
CN(/N=C/c1ccco1)C1=NS(=O)(=O)c2ccccc21	Cdc42 wt GTP 71, HRas wt GTP 76, Rac1 wt modul 64, Rab2 wt GTP 73
Cc1cccc(CSCc2ccc(C(=O)NCC3CCCO3)o2)c1 (centres undefined)	none
Cc1nc2nc(SCC(=O)NCc3ccco3)nn2c(C)c1Cc1c(F)cccc1Cl	none
Cc1nc2ncccn2c1-c1csc(Nc2ccccc2)n1	Cdc42 wt GTP 67, HRas wt GTP 59, Rac1 wt modul 60, Rab2 wt GTP 62
Cc1c(CCC(=O)O)c(=O)oc2cc3occ(-c4ccc(F)cc4)c3cc12	Rac1 wt modul 68
COc1ccc(OC)c(C(C(=O)NCc2ccco2)N(C(=O)Cn2nnc3ccccc32)C2CC2)c1 (centres undefined)	Cdc42 wt GTP 126[activator], HRas wt GTP 121[activator], Rac1 wt modul 130[activator], Rab2 wt GTP 121[activator]
Cc1nc2ncccn2c1-c1csc(Nc2ccc(N(C)C)cc2)n1	none
C=CCN1C(=O)/C(=C/C=C2/N(CC)c3ccc(S(=O)(=O)N(C)C)cc3N2CC)SC1=S	HRas wt GTP 79.0
O=C(NCc1cccs1)c1cccn2c(=O)c3sccc3nc12	Cdc42 wt GTP 63, HRas wt GTP 66, Rac1 wt modul 55, Rac1 act GTP bind 77, Rab2 wt GTP 63
CC1(C)CC(NC(=O)c2ccncc2)CC(C)(C)N1O	none
Clc1cnc(N/N=C/c2ccco2)c(Cl)c1	none
COCc1cc(C)nc(N/N=C/c2ccc(-c3ccc(C(=O)O)c(Cl)c3)o2)c1C#N	Cdc42 wt GTP 73, HRas wt GTP 78, Rac1 wt modul 67, Rab2 wt GTP 77
Cc1cn2c(nc(=O)c3cccnc32)s1	Rac1 wt modul 76
COc1ccc(C(=O)CSc2ccc3nnc(-c4cccnc4)n3n2)cc1	none
N/C(=N\OC(=O)Oc1ccccc1)c1cccc([N+](=O)[O-])c1	none
Cc1cc(NS(=O)(=O)c2ccc(Nc3nc(-c4ccc(C)c(C)c4)cs3)cc2)no1	none
Cc1cc(C)n2nc(SCCOc3ccccc3)nc2n1	Rac1 wt modul 78.0
CCOC(=O)c1ccc(Nc2nc(C(=O)OCC)nc3ccccc23)cc1	Cdc42 wt GTP 69.0, HRas wt GTP 73.0, Rab2 wt GTP 73.0
COc1cc2[nH]c(=S)nc(NCc3ccccn3)c2cc1OC	Rac1 wt modul 76
O=C(N/N=C/c1ccc([N+](=O)[O-])o1)c1cn(-c2ccccc2)nc1-c1ccccc1	none
COc1ccc([N+](=O)[O-])cc1NC(=O)c1ccc(-n2nc(C)cc2C)cc1	none
O=C(O)c1ccc(CNCc2ccc(F)cc2)cc1	Cdc42 wt GTP 79.0
OC(CNCCC1C=Nc2ccccc21)Cn1c2ccc(Cl)cc2c2cc(Cl)ccc21 (centres undefined)	Rac1 wt modul 144[activator]
COc1ccc(CCNC(=O)CCCCCNc2nc(=S)[nH]c3ccccc23)cc1OC	none
CCOc1ccc(-n2c(C)nc3cc(C(=O)NCc4ccc5c(c4)OCO5)ccc32)cc1	Cdc42 wt GTP 77.0, Rac1 wt modul 77.0, Rac1 act GTP bind 79.0, Rab2 wt GTP 71.0
COc1ccc(C(=O)NN/C(C)=C/C(=O)C(F)(F)C(F)(F)C(F)(F)F)cc1	none
NS(=O)(=O)c1ccc(-c2ccc(/C=C3\C(=O)Nc4cc(Cl)ccc43)o2)cc1	Cdc42 wt GTP 73, HRas wt GTP 76, Rac1 wt modul 68, Rab2 wt GTP 76
COc1ccc(-c2cc(C#N)nc(N3CCN(C)CC3)n2)cc1	none
COc1ccc(N(C)C2=NS(=O)(=O)c3ccccc32)cc1	none
Cc1ccccc1C(=O)c1cccn1CC(=O)NC(C)c1ccc2c(c1)OCCO2 (centres undefined)	none
O=C(Nn1c(O)c(C=C2N=c3ccccc3=N2)sc1=S)c1ccc(Cl)cc1	none
CCOc1ccccc1NC(=O)CSc1ccc2nnc(-c3cccnc3)n2n1	Cdc42 wt GTP 65, HRas wt GTP 69, Rac1 wt modul 58, Rac1 act GTP bind 76, Rab2 wt GTP 64
CCn1c2ccccc2c2nc3cc(C(=O)O)ccc3nc21	Rac1 wt modul 77
C/C(=C\C(=O)c1ccc(Cl)cc1Cl)N(C)C	none
CCOC(=O)c1cnc2nc(C)nn2c1N	none
COc1ccc(CC(=O)OCC(=O)Nc2cccnc2Cl)cc1OC	none
